Bioassay records deposited in PubChem BioAssay by National Center for Advancing Translational Sciences (NCATS).
An excerpt weighted towards active compounds, which were near 19% of everything screened.
TDP1 cell CPT = growth inhibition of DT40 Tdp1-/-;hTDP1 cells with camptothecin (screen for TDP1 inhibitors) | chicken DT40 Tdp1-/-;hTDP1 cells + 20 nM CPT, ATP luminescence, 48 h | AID 686979 | Potency, µM (highest dose often 46.2 µM), usual class: inhibitors | 420,000 compounds, 12% hits; note: nearly all actives have a fitted effect of over 55% in size
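Chicken DT40 Tdp1-/- cells stably complemented with human TDP1 were seeded at 400 cells/well in medium containing 20 nM camptothecin, exposed to pin-transferred compounds, and grown at 37 °C for at least 48 hr. Viability was read as ATP luminescence.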
HT1080-NT tox = kills 2HG-producing HT-1080-NT fibrosarcoma cells; HT-1080-NT fibrosarcoma viability, CellTiter-Glo ATP luminescence, 48 h; Potency, µM (doses to about 46.1 µM), most hits filed as cytotoxic; 360,000 compounds, 1.6% hits;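 note: NT is the 2HG producing partner of a matched IDH1 knockdown line; nearly all actives have a fitted effect of over 55% in size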
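Toxicity toward the 2HG-producing NT line was scored as %Activity, normalised to DMSO and no-cell wells, from CellTiter-Glo luminescence after 48 hours' treatment.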
HT1080 IDH1KD tx = toxicity to HT-1080 IDH1 knockdown cells (counter line). HT-1080 IDH1 knockdown viability, ATP luminescence, 48 h. Potency, µM (titrated, usually from 46.1 µM), hits mostly cytotoxic. 360,000 compounds, 2% hits. AID 686971
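Luminescent ATP read-out (CellTiter-Glo, 10 min at room temperature) after 48 h compound exposure at 37 °C gave viability of IDH1-knockdown HT-1080 cells. Activity was normalised to DMSO and cell-free wells, then fitted as concentration-response curves.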
IL1B secr inh = inhibitors of inflammasome signaling (IL-1 beta secretion). THP-1 LPS/ATP IL-1B secretion, AlphaLISA, 16 h; hits give low values. activity change, % at 57.5 µM. 360,000 compounds, 4.7% hits; in the data active = activity change below about -50%; inconclusive = mostly about -30% to -49%
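Secreted IL-1B measured by AlphaLISA bead assay after 16 h compound exposure of THP-1 cells; compounds (final up to 57.5 uM) added 1 h before LPS (250 ng/mL) and ATP (1.25 mM) stimulation; lower signal means less secretion.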
DT40 TDP1 no CPT = qHTS for Inhibitors of human tyrosyl-DNA phosphodiesterase 1 (TDP1): qHTS in cells in absence of CPT; DT40 Tdp1-/- hTDP1 cells, no CPT, ATP luminescence, 48 h; Potency, µM (series often up to 46.2 µM), actives largely listed as inhibitors; 420,000 compounds, 15% hits; AID 686978, 2013; note: nearly all actives have a fitted effect of over 55% in size
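Growth of hTDP1-complemented DT40 Tdp1-knockout cells is measured by ATP luminescence after at least 48 hr compound exposure at 37 °C, with DMSO substituting for the 20 nM CPT used in the parallel screen.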
A number is an active result; n = inactive; u = inconclusive; x = no result given; [ ] = remark or other dose. Unless noted, calls come from the whole dose curve; as a rule, active = well fitted curve in the direction sought with a large enough effect; inconclusive = small, poorly fitted or top-dose-only effect, or another doubt; inactive = no such curve, though single readings can be large; an effect the other way counts as inactive or inconclusive.

SMILES | TDP1 cell CPT | HT1080-NT tox | HT1080 IDH1KD tx | IL1B secr inh | DT40 TDP1 no CPT
CN(Cc1ccco1)C(=O)c1cc(NC(=O)C2CCC2)c2c(c1)nc(-c1ccncc1)n2C | u | x | x | x | n
COc1ccc(-c2csc(NC(=O)CN3C(=O)C4CCCCC4C3=O)n2)cc1OC (centres undefined) | n | n | n | n | n
COc1ccc(-c2nc3cnc(Nc4cccc(OC)c4)nc3n(CCC#N)c2=O)cc1 | n | x | x | x | n
COC1CCC2(C)C(=CCC3C4CC(O)CC4(C)CCC32)C1 (centres undefined) | 20.6µM | n | n | n | 20.6µM
C[C@H]1CN([C@@H](C)CO)C(=O)CCCn2nncc2CO[C@H]1CN(C)C(=O)c1ccccc1 | n | n | n | n | u
Cc1cccc(-n2c(SCC(=O)Nc3ccc(C)c(C)c3)nc3n[nH]c(C)c3c2=N)c1 | 10.3µM | x | x | x | 7.31µM
CN(C(=O)c1ccc(NC(=O)Cc2ccc(NC(=O)C3CCN(C(=O)CCc4ccccc4)CC3)cc2)cc1)C1CC1 | 26µM | n | n | n | 18µM
COc1cccc(C(=O)N2CCCC(c3nc(SCCN4CCOCC4)ncc3C)C2)c1 (centres undefined) | u | x | x | x | 16µM
NC1=NC[C@@H](Cc2ccc(O)cc2)N1CCc1cc(C(F)(F)F)cc(C(F)(F)F)c1 | u | n | n | u | 21µM
COc1cc(C(=O)NCc2nnc(SCC(=O)N3CCc4ccccc43)o2)cc(OC)c1OC | n | n | n | n | n
CN(C)S(=O)(=O)c1cccc(NC(=O)COC(=O)c2cccnc2Cl)c1 | n | n | n | n | n
O=C(Cc1ccccc1)Nc1nc2ccc(Cl)cc2c2nc(-c3ccco3)nn12 | n | x | x | x | n
O=C1c2ccccc2OC2(C=Cc3ccccc3O2)N1Cc1ccccc1 (centres undefined) | 4.6µM | u | 18µM | n | 18µM
N#Cc1c(-c2ccc(Cl)cc2)cc(-c2ccccc2)nc1SCC(=O)O | 18.4µM | n | n | n | u
COc1ccccc1CNC(=O)CN(C)Cc1ccc(SC)cc1 | 16µM | n | n | n | 23µM
CC1CCN(S(=O)(=O)c2ccc(C(=O)N3CCCC(C(F)(F)F)C3)cc2)CC1 (centres undefined) | 18µM | n | n | u | u
Cc1ccc(C)c(NC(=O)CN(C)C(=O)c2oc3c(Cl)cccc3c2C)c1 | u | n | n | n | u
CC1(C)CC2CC(C)(CN2/C=C2/CCCCC2=O)C1 (centres undefined) | u | n | n | n | u
O=C(Nc1cccc(F)c1)N1CCCC2(CCN(C(=O)c3ccncc3)CC2)C1 | 0.13µM | x | x | x | 0.146µM
Cc1ccnc(NC(c2cc(C)ccc2O)c2ccc3cccnc3c2O)c1 (centres undefined) | u | x | x | x | 10µM
Cc1c(C(=O)Nc2cccc(Cl)c2)oc2ccc(S(=O)(=O)N3CCCCCC3)cc12 | 23.1µM | x | x | x | u
COc1ccc(CNCC(O)(c2ccc(Cl)cc2)c2ccc(Cl)cc2)cc1 | 15µM | u | u | n | 18µM
Cc1ccc(C)n1-c1c(C(=O)NCCC(C)C)sc2ncccc12 | 16µM | x | x | x | 18µM
O=c1[nH]nc(N2CCOCC2)c(=O)[nH]1 | u | n | n | n | 16µM
O=C(Nc1nc(-c2ccccc2)cs1)Nc1ccc(F)cc1F | 9.2µM | u | u | n | 9.2µM
SMILES | TDP1 cell CPT | HT1080-NT tox | HT1080 IDH1KD tx | IL1B secr inh | DT40 TDP1 no CPT
CC(C)NC(=O)/C(C#N)=C/c1cccc(NC(=O)c2ccccc2Cl)c1 | u | u | u | -103.9 | 14.6µM
O=Cc1c2[nH]c3ccccc3c2cc2[nH]c3ccccc3c12 | n | x | x | x | n
O=C(CN1CCOCC1)Nc1ccc(-c2nc3ccccc3[nH]2)cc1 | n | n | n | n | n
CCOc1ccc(NC(=O)CN(C)C(=O)c2ccc(OCC3CCCO3)cc2)cc1OCC (centres undefined) | n | n | n | n | n
Cc1ccc(CNC(=O)C2CCN(S(=O)(=O)c3cccs3)CC2)o1 | n | n | n | n | n
Cc1cc(Oc2ccc(-c3ccccc3)cc2)n2ncnc2n1 | 18µM | n | u | u | n
CC1(C)CC(=O)C/C(=N/NC(=O)COc2ccc(Cl)cc2Cl)C1 | n | n | u | n | n
CN(Cc1ccc(Cl)c(Cl)c1)C(=O)c1cccc(S(=O)(=O)N2CCN(Cc3ccccc3)CC2)c1 | 21µM | n | n | u | 21µM
O=C(c1ccc(NS(=O)(=O)/C=C/c2ccccc2)cc1)N1CCCCC1 | u | u | u | -76 | 12µM
CCOc1ccccc1NC(=O)c1c(NC(=O)C(C)Oc2ccc(Cl)cc2)sc2c1CCCCC2 (centres undefined) | n | x | x | x | u
COc1cccc(NC(=O)COC(=O)c2c3c(nc4ccccc24)CCC(C)C3)c1 (centres undefined) | 8.2µM | n[9.24 µM] | u | n | 9.2µM
CCOC(=O)c1c(C=O)c(C)n(Cc2ccccc2Cl)c1C | n | n | n | n | n
COC(=O)c1cnn(-c2ccc(F)cc2F)c1/C=N/NC(N)=S | u | u | n | n | u
CCc1ccccc1NC(=O)c1cccc(NC(=O)/C=C/c2ccco2)c1 | 18µM | n | n | n | 21µM
Cc1ccc2c(CC(=O)OCc3cc(=O)n4c(n3)sc3ccccc34)coc2c1 | n | n | n | n | n
CSc1ccc(CN(C)CC(=O)Nc2ccccc2Br)cc1 | 23µM | n | n | n | u
CC(C)N(C1=N/C(=C\c2ccco2)C(=O)N1c1ccccc1)C(C)C | 13µM | n | n | n | u
CCC(C)n1ncn(-c2ccc(N3CCN(c4ccc(OC)cc4)CC3)cc2)c1=O (centres undefined) | n | n | n | n | u
CCOC(=O)c1cccc(NC(=O)CSc2nncn2-c2ccccn2)c1 | n | n | n | n | n
CCOCCCNC(=O)c1ccc2c(c1)N(Cc1ccccc1)C(=O)CS2=O (centres undefined) | n | n | n | n | n
CN1CCN(c2nc(-c3ccccc3)ncc2S(=O)(=O)c2ccccc2)CC1 | n | n | n | -51.6 | u
COc1ccc(S(=O)(=O)N2CCCCC2)cc1NC(=O)c1[nH]c(C)c(C(C)=O)c1C | u | n | n | n | u
CCC1Nc2ncnc(N3CCN(c4ccccc4)CC3)c2N(Cc2ccc(C)cc2)C1=O (centres undefined) | u | u | n | n | u
O=C(Nc1ccc2c(c1)CN(C(=O)Nc1ccc(F)cc1)CC2)c1ccccn1 | 5.8µM | n | u | n | 4.11µM
Cc1ccc(/C=N\Nc2nc3ccc(Cl)cc3[nH]2)o1 | u | n | n | u | 21µM
CCCNC(=O)C1(C)CCCN(C(=O)c2ccccc2OC)C1 (centres undefined) | n | n | n | n | n
COc1ccc(N2C(=O)N[C@@H](Cc3ccccc3)C2=O)cc1OC | n | n | n | n | n
CCC(Sc1nc2c(sc3ccccc32)c(=O)n1CCCC(=O)NC1CCCC1)C(=O)Nc1cccc(OC)c1 (centres undefined) | n | x | x | x | u
CCCn1c(CCNc2nc(-c3ccc(Cl)c([N+](=O)[O-])c3)cs2)nc2cc(Cl)c(Cl)cc21 | n | n | n | n | n
Cc1cccc(NC(=S)N=Nc2c(O)n(C)c3ccc(S(=O)(=O)N4CCOCC4)cc23)c1 | 3.66µM | n | n | n | 3.26µM
